Experiment [1] is described as follows: qHTS assay to identify small molecule antagonists of the androgen receptor (AR) signaling pathway using the MDA cell line in the presence of 0.5 nM R1881 - cell viability counter screen (AID 1259242). Also: nearly all actives have a fitted effect of over 45% in size. Also: potency is read from the fitted curve at half-maximal effect. Put shortly: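 Concentration-response screen of compounds for toxicity in MDA-kb2 reporter cells: 16 hr at 37C with 0.5 nM R1881, endpoint live-cell protease fluorescence measured in the reporter wells.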
Background: Quantitative high-throughput screening tests each substance at several concentrations.

Experiment [2] addresses Androgen receptor (Homo sapiens) (UniProt P10275). Briefly: qHTS assay to identify small molecule antagonists of the androgen receptor (AR) signaling pathway using the MDA cell line in the presence of 0.5 nM R1881 (AID 1259243). Also: nearly all actives have a fitted effect of over 50% in size. Also: potency is read from the fitted curve at half-maximal effect. An outline of the steps: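 With R1881 held at 0.5 nM (final), compound effects on MMTV-luciferase expression in MDA-kb2 cells were scored by luminescence after a 16 hr, 37C incubation.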

Experiment [3] concerns the target Estrogen receptor (Homo sapiens) (UniProt P03372). Nature of the experiment: qHTS assay to identify small molecule antagonists of the estrogen receptor alpha (ER-alpha) signaling pathway using the BG1 cell line in the presence of 0.1 nM 17-beta-estradiol (AID 1259244). Also: nearly all actives have a fitted effect of over 50% in size. Also: potency is read from the fitted curve at half-maximal effect. An outline of the steps:
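Compounds were tested against 0.1 nM (final) 17beta-estradiol in VM7Luc4E2 cells, which express full-length ER-alpha and an ERE-luciferase reporter; luminescence was recorded following 22 h exposure.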

Experiment [4] is described as follows: qHTS assay to identify small molecule HDAC inhibitors (AID 1259364). Also: potency is read from the fitted curve at half-maximal effect.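 Also: wild-type HCT-116 cells with endogenous class I/II HDAC activity; nearly all actives have a fitted effect of over 45% in size.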 An outline of the steps: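 Screening used wild-type human colon HCT-116 cells incubated overnight, dosed with compounds for 2 hours, and assayed with a homogeneous luminogenic HDAC I/II reagent for 30 minutes at room temperature.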
Experiment [5] in a line: qHTS assay to identify small molecule agonists of the sonic hedgehog signaling (Shh) pathway - cell viability counter screen (AID 1259366). Also: nearly all actives have a fitted effect of over 50% in size. Also: potency is read from the fitted curve at half-maximal effect. Put shortly:
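Viability measured fluorometrically (CellTiter-Fluor, 1hr, 37C) in 3T3 Gli1-Luc reporter cells after 23hr compound exposure within a 24hr incubation at 37C/5% CO2.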

Experiment [6] in a line: qHTS assay to identify small molecule antagonists of the sonic hedgehog signaling (Shh) pathway - cell viability counter screen (AID 1259367). Also: nearly all actives have a fitted effect of over 55% in size. Also: potency is read from the fitted curve at half-maximal effect. Put shortly: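 Tox21 library chemicals were tested on a Gli1-Luc NIH/3T3 clone (2,000 cells/well) stimulated by conditioned medium; viability was quantified as fluorescence from CellTiter-Fluor reagent added at 23 hr.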
The nature of experiment [7]: qHTS assay to identify small molecule agonists of the sonic hedgehog signaling (Shh) pathway (AID 1259368; calls by dose curve;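 also: NIH/3T3-derived 3T3Gli1-Luc cells carrying a stable Gli1-driven firefly luciferase reporter; series mostly up to about 92 µM; nearly all actives have a fitted effect of over 15% in size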). Put shortly:
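Hedgehog pathway agonism scored by increased firefly luciferase luminescence in 3T3Gli1-Luc cells treated 24 hr at 37 C; detection used a 30 min room-temperature reagent incubation.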

Experiment [8] in a line: qHTS assay to identify small molecule agonists of the androgen receptor (AR) signaling pathway in the presence of an antagonist - cell viability counter screen (AID 1259379). Also: nearly all actives have a fitted effect of over 25% in size. Also: potency is read from the fitted curve at half-maximal effect. Put shortly: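 MDA-kb2 viability measured by CellTiter-Fluor fluorescence in the same wells as the luciferase signal; nilutamide 3.0uM final; 15-point compound titration; 16 hr at 37C.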
Experiment [9] can be described thus: qHTS assay to identify small molecule agonists of the estrogen receptor beta (ER-beta) signaling pathway - cell viability counter screen (AID 1259380). Also: nearly all actives have a fitted effect of over 30% in size. Also: potency is read from the fitted curve at half-maximal effect. An outline of the steps: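 Measured: luminescence from CellTiter-Glo after 30 min at room temperature, added to wells already read for the LiveBLAzer FRET reporter (2 hr substrate); ER-beta-UAS-bla HEK293T cells had 16 hr compound treatment at 37C, 5% CO2.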

Experiment [10] deals with Androgen receptor (Homo sapiens) (UniProt P10275). Briefly: qHTS assay to identify small molecule agonists of the androgen receptor (AR) signaling pathway in the presence of an antagonist (AID 1259381; calls by dose curve; also: nearly all actives have a fitted effect of over 15% in size). Put shortly:
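Luminescent ONE-Glo read, 30min at room temperature, follows 16hr compound exposure (15 concentrations) of MDA-kb2 cells at 37C, 0% CO2, with nilutamide added at 3.0uM final.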

The nature of experiment [11]: qHTS assay to identify small molecule antagonists of the estrogen receptor beta (ER-beta) signaling pathway - cell viability counter screen (AID 1259382). Also: nearly all actives have a fitted effect of over 55% in size. Also: potency is read from the fitted curve at half-maximal effect. An outline of the steps: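 Readout: luminescence, CellTiter-Glo, same wells as bla assay. System: ER-beta-UAS-bla GripTite HEK293T, 2% charcoal-stripped FBS. Exposure: compounds plus 1nM 17-beta-estradiol, 16 hr, 37C.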

Experiment [12] addresses Estrogen receptor (Homo sapiens) (UniProt P03372). Briefly: qHTS assay to identify small molecule agonists of the estrogen receptor alpha (ER-alpha) signaling pathway in the presence of an antagonist (AID 1259383; calls by dose curve; also: top concentration of the series differs between compounds; nearly all actives have a fitted effect of over 15% in size). An outline of the steps: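 Quantitative HTS confirmation: compounds titrated at 15 concentrations onto estrogen-deprived VM7Luc4E2 cells carrying a four-ERE luciferase construct, with ICI-182,780 present at 10.0nM final. Signal is luminescence after 22hr exposure.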

A short description of experiment [13]: qHTS assay to identify small molecule agonists or antagonists of the thyroid stimulating hormone receptor (TSHR) signaling pathway - wild type cell line counter screen (AID 1259384; calls by dose curve). An outline of the steps:
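Wild-type Hek293 cells, 800/well, 18 h at 37C, then compound with Ro20-1724 for 30 min RT. cAMP by HTRF (cAMP-d2/anti-cAMP cryptate), 1 h RT, fluorescence read. 15 concentrations, triplicates.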

The target in experiment [14] is Thyrotropin receptor (Homo sapiens) (UniProt P16473). Briefly: qHTS assay to identify small molecule antagonists of the thyroid stimulating hormone receptor (TSHR) signaling pathway (AID 1259385; calls by dose curve; also: nearly all actives have a fitted effect of over 20% in size). Put shortly: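 TSHR-HEK293 cells (800/well) plated 18 h, then compounds with Ro20-1724 and TSH at 1.5 ng/mL final, 30 min at room temperature. cAMP quantified by HTRF (cAMP-d2/anti-cAMP-cryptate, 1 h); 15 concentrations in triplicate.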

Experiment [15] in a line: qHTS assay to identify small molecule antagonists of the sonic hedgehog signaling (Shh) pathway (AID 1259369; calls by dose curve; also: nearly all actives have a fitted effect of over 45% in size; also: potency is read from the fitted curve at half-maximal effect). An outline of the steps:
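NIH/3T3 stable Gli1-Luc clone, 2,000 cells/well, 4hr settle; cpd + conditioned medium 24hr; Luc reagent 30min RT; luminescence.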

The nature of experiment [16]: qHTS assay to identify small molecule phospholipidosis (PLD) inducers (AID 1259344; active = well fitted curve in the direction sought with a large enough effect; an effect the other way counts as inactive or inconclusive). An outline of the steps:
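Image-based: LipidTOX Red pit count/intensity per well and per cell; HepG2, 24 h compound at 37 C, PFA fixation, Hoechst counterstain.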

Experiment [17] is described as follows: qHTS assay to identify small molecule HDAC inhibitors - cell viability counter screen (AID 1259365). Also: nearly all actives have a fitted effect of over 50% in size. Also: potency is read from the fitted curve at half-maximal effect. An outline of the steps: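 Viability readout: CellTiter-Glo luminescence. Wild-type HCT-116 cells, 2hr compound treatment following overnight attachment at 37 C.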
Experiment [18] has as its target Estrogen receptor beta (Homo sapiens) (UniProt Q92731). Nature of the experiment: qHTS assay to identify small molecule agonists of the estrogen receptor beta (ER-beta) signaling pathway (AID 1259377; active = well fitted activation curve with a large enough effect in the signal ratio in the repeat runs, not every such curve was filed as active; the % refers to the signal ratio). An outline of the steps: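 A UAS-controlled beta-lactamase reporter in ER-beta-UAS-bla HEK293T cells reports receptor activation. Compounds act for 16 hr at 37C in 2% charcoal-stripped serum, and a FRET substrate is read by fluorescence after 2 hours.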

For experiment [19] the target is unchanged. Nature of the experiment: qHTS assay to identify small molecule antagonists of the estrogen receptor beta (ER-beta) signaling pathway (AID 1259378; active = well fitted inhibition curve with a large enough effect in the signal ratio in the repeat runs, not every such curve was filed as active; the % refers to the signal ratio). Put shortly:
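ER-beta-UAS-bla HEK293T cells in 2% charcoal-stripped FBS medium treated with compound plus 1nM final 17-beta-estradiol for 16 hr at 37C. Beta-lactamase reporter read by FRET substrate fluorescence after 2 hours at room temperature.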

A number with no mark means an inactive call. Records with an inconclusive call do not appear. Active and inactive are the calls of the source. Unless noted, calls follow the shape of the dose curve; as a rule, active = well fitted curve in the direction sought with a large enough effect in the repeat runs; inconclusive = weak or mixed curves; inactive = no such curve, though single readings can be large; an effect the other way counts as inactive or inconclusive.

Sequence of Thyrotropin receptor (Homo sapiens) (P16473 whole entry, looked up): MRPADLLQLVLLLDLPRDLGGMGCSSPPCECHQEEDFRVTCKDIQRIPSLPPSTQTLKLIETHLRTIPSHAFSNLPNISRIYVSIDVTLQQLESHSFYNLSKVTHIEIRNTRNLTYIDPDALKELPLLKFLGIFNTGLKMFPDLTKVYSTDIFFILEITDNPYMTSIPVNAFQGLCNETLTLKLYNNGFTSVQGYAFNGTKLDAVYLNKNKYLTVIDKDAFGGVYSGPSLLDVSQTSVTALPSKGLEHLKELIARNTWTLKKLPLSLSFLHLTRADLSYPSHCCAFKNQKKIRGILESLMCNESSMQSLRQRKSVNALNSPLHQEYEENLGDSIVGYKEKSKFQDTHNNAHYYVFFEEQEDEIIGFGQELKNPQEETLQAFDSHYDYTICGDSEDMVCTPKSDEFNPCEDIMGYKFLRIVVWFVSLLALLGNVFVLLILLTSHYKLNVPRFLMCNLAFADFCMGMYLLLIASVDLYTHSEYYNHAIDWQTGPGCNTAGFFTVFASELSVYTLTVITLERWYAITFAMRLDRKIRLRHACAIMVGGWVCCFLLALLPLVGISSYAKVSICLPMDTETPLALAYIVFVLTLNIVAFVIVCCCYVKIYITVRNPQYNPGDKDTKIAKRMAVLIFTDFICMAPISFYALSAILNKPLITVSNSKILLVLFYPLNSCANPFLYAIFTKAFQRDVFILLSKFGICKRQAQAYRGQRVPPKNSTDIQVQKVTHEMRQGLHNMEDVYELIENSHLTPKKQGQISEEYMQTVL
Sequence of Estrogen receptor beta (Homo sapiens) (Q92731 whole entry, looked up): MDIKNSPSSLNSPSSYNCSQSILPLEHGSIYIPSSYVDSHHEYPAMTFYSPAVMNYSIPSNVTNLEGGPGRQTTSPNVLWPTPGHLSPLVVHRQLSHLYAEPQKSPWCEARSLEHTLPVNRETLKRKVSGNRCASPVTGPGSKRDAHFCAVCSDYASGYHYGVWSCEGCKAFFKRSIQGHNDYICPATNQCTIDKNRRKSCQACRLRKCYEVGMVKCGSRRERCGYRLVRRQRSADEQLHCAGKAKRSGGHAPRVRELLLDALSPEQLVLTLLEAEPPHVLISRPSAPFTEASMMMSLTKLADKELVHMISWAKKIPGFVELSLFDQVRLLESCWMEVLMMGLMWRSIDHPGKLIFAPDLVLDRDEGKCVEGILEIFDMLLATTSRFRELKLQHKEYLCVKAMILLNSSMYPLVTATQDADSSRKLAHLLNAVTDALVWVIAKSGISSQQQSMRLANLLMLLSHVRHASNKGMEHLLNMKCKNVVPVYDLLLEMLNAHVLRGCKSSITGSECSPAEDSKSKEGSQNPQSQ
Sequence of Estrogen receptor (Homo sapiens) (P03372 whole entry, looked up): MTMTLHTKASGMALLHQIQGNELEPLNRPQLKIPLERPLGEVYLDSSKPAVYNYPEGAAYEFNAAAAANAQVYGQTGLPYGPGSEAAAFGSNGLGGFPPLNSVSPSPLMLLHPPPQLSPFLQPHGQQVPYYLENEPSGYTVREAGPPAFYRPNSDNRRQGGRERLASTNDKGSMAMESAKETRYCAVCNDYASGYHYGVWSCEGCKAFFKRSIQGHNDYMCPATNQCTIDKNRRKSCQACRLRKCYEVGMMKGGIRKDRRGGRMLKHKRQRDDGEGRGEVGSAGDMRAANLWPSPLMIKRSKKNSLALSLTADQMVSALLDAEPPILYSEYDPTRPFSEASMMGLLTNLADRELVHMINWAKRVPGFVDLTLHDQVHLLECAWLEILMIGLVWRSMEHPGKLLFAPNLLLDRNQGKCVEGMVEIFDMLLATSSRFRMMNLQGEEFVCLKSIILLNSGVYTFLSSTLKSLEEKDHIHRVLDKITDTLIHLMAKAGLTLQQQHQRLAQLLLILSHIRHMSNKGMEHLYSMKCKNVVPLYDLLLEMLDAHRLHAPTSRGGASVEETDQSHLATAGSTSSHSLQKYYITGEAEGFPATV
Sequence of Androgen receptor (Homo sapiens) (P10275 whole entry, looked up): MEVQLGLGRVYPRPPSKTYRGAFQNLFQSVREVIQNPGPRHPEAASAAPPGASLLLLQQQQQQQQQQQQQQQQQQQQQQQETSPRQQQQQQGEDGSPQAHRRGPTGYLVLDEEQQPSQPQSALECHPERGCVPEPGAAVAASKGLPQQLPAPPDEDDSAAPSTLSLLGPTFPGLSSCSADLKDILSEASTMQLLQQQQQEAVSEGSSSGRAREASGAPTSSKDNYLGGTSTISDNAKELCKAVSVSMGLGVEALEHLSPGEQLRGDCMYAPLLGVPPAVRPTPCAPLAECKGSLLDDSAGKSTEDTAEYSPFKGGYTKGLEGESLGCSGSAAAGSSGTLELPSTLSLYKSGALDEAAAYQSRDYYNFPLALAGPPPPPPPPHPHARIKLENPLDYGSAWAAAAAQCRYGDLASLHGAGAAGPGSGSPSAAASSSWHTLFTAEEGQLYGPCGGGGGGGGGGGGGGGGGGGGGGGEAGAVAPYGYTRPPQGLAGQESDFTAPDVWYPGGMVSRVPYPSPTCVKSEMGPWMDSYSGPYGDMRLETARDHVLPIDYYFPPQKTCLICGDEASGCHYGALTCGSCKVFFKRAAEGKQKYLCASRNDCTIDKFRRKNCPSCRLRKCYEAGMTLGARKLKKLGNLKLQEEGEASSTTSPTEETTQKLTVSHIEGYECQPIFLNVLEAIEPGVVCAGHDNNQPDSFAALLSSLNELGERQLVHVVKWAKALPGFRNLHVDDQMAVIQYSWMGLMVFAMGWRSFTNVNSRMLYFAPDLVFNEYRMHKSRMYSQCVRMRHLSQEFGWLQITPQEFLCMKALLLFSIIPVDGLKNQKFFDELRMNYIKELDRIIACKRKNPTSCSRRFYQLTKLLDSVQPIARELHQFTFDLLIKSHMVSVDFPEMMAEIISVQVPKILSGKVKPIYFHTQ

On to `CC(=O)c1ccc(-c2ccccc2)cc1`, for which the Potency result in [1], in [3], in experiment [5], in [6], in experiment [7] and in experiment [8] was “inactive” throughout. Moreover, the Potency result in experiment [9], in experiment [10], in experiment [11], in [12] and in [14] was “inactive” in each case. The figures for the Potency in [2] and in [4] were 19.3 µM (active) and 24.3 µM (active), respectively. The call in experiment [13] was inactive.
`COP(N)(=S)OC`: the Potency entry in experiment [1], in experiment [2], in experiment [3], in experiment [4], in [5] and in experiment [6] was “inactive” each time. The Potency entry in experiment [7], in experiment [15], in experiment [8], in [9], in [10] and in [11] was “inactive” throughout. The Potency result in experiment [12] and in experiment [14] was “inactive” in each case. In addition, the outcome in experiment [13] was inactive.
`CCCCCCCCCC[N+](C)(C)CCCCCCCCCC`: the Potency was 54.5 µM (active) in [1]; 30.6 µM (active) in experiment [3]; 68.6 µM (active) in [17]; 21.7 µM (active) in experiment [5]; 13.7 µM (active) in experiment [6]; 0.969 µM (active) in [15]. The Potency in experiment [8] is 54.5 µM (active); in [9], 15.4 µM (active); in [11], 17.2 µM (active). For the same compound, the Potency result in experiment [16], in experiment [4], in [7] and in experiment [12] was “inactive” throughout. Also, the result in experiment [13] was inactive.
Turning to `CCCN(CCC)CCc1c[nH]c2ccccc12`, the Potency result in experiment [1], in [3], in experiment [4], in experiment [17], in [5] and in experiment [6] was “inactive” each time. In addition, the Potency entry in [7], in experiment [18], in [8], in experiment [11], in [12] and in experiment [14] was “inactive” each time. Also, in [15], the Potency is 67.7 µM (active). Moreover, the compound was classed as inactive in experiment [13].
Take `CCCCCCCCCCCCCC[P+](CCCCCC)(CCCCCC)CCCCCC` (tested in a mixture with another compound): the Potency in experiment [1] is 19.3 µM (active); in experiment [3], 3.86 µM (active); in experiment [17] it was 68.6 µM (active); in experiment [5], 13.7 µM (active); in experiment [6], 48.6 µM (active); in [8], 8.63 µM (active). Also, the Potency in experiment [9] was 24.3 µM (active); in experiment [11], 27.3 µM (active). Besides, the Potency entry in experiment [4], in experiment [7] and in experiment [12] was “inactive” throughout. In addition, the outcome in experiment [13] was inactive.
`O=C1c2ccccc2C(=O)C1C(=O)C(c1ccccc1)c1ccc(Cl)cc1` (stereo unspecified): the Potency result in experiment [1], in experiment [4], in experiment [5], in experiment [6], in experiment [7] and in experiment [10] was “inactive” in each case. The Potency entry in experiment [12] is “inactive”. The Potency in experiment [2] was 21.7 µM (active); in experiment [3], 27.3 µM (active); in experiment [15] it was 54.5 µM (active); in [8], 27.3 µM (active); in experiment [9] it was 24.3 µM (active). Moreover, the outcome in [13] was inactive.
Take `CC(=O)C(Cl)(Cl)Cl`: the Potency in experiment [1] was 14.8 µM (active); in [2] it was 9.35 µM (active); in [3], 11.8 µM (active); in experiment [5], 20.9 µM (active); in [6] it was 16.6 µM (active); in experiment [8], 20.9 µM (active). The Potency entry in experiment [4], in experiment [17], in experiment [7], in experiment [9], in [10] and in experiment [11] was “inactive” in each case. Also, the Potency entry in experiment [12] is “inactive”. Besides, the outcome in experiment [13] was inactive.
On to `CCCCCCCCc1ccc(O)cc1`, for which the Potency result in experiment [16], in experiment [4], in [17], in experiment [6], in experiment [7] and in experiment [8] was “inactive” in each case. Besides, the Potency entry in experiment [10] and in [14] was “inactive” in each case. Further, the Potency in [9] was 15.4 µM (active). For the same compound, the compound was called inactive in experiment [13].
Turning to `CCc1cc(C)cc(CC)c1-c1c(OC(=O)C(C)(C)C)n2n(c1=O)CCOCC2`, the Potency result in [1], in [3], in experiment [4], in [7], in [15] and in experiment [18] was “inactive” in each case. Besides, the Potency entry in experiment [19], in [9], in [11], in [12] and in experiment [14] was “inactive” in each case. The Potency in experiment [5] was 27.3 µM (active); in experiment [6] it was 15.4 µM (active). The result in experiment [13] was inactive.
Regarding `CC(C)(c1ccc(O)c(-c2ccccc2)c1)c1ccc(O)c(-c2ccccc2)c1`, the Potency in experiment [2] is 30.6 µM (active); in [3], 48.6 µM (active); in [5], 15.4 µM (active); in [15], 12.2 µM (active); in [8], 54.5 µM (active); in experiment [9] it was 27.3 µM (active). Besides, in experiment [11], the Potency is 27.3 µM (active). In addition, the Potency result in experiment [4], in experiment [7], in experiment [10] and in experiment [12] was “inactive” in each case.

Values taken from PubChem BioAssay (Tox21).
